Each structure is given as a SMILES string. Potency and affinity values are given separately. Results filed as inconclusive are left out. Where a call stands in place of a potency, no number is given. Calls of active or inactive are those of the source. The rule behind the calls is not given here.

A short description of this assay: toxicity to human HepG2 hepatoma cells – cell-based, plate reader, dry powder samples, cytotoxicity control, dose response (AID 1159569). The following applies: HepG2 cytotoxicity counterscreen; series mostly up to 50 µM.
In the case of `CO[C@@H]1CN(C)C(=O)c2ccc(NC(=O)Nc3ccccc3F)cc2OC[C@@H](C)N(Cc2ccccc2F)C[C@H]1C`, the molecule was classed as inactive.

On to `O=C(C1CCCC1)N1CC(=O)N2[C@H](CO)[C@H](c3ccc(-c4cccnc4)cc3)[C@H]2C1`, for which the result was inactive.

As for `COc1ccc(NC(=O)N2CCC3(CC2)CN(C(=O)C2CCC2)[C@H](CO)c2c3c3ccc(OC)cc3n2C)cc1`, the result was inactive.

For the molecule `C[C@H](CO)N1C[C@H](C)[C@@H](CN(C)C(=O)Nc2cccc3ccccc23)Oc2ccc(NC(=O)Cc3cn(C)c4ccccc34)cc2C1=O`, the molecule was classed as inactive.

For the molecule `Cc1ccc(S(=O)(=O)N(C)C[C@H]2OCc3ccccc3-c3c(n(C)c4ccccc34)C(=O)N([C@H](C)CO)C[C@@H]2C)cc1`, the molecule was classed as inactive.

For the molecule `CCCNC(=O)Nc1ccc2c(c1)OC[C@@H](C)N(Cc1ccccc1)C[C@@H](C)[C@H](OC)CN(C)C2=O`, the result was inactive.

On to `C[C@H]1CN([C@@H](C)CO)C(=O)c2c(c3ccccc3n2C)-c2ccccc2CO[C@@H]1CN(C)S(=O)(=O)c1ccc(F)cc1`, for which the call was inactive.

Consider `C[C@H](CO)N1C[C@H](C)[C@H](CN(C)S(=O)(=O)c2ccc(C#N)cc2)OCc2ccccc2-c2c(n(C)c3ccccc23)C1=O`, for which the result was inactive.

Consider `COc1ccc(C#Cc2ccc3c(c2)[C@H]2[C@H](CCN2C(=O)C2CCCC2)[C@@H](CO)N3)cc1`, for which the molecule was classed as inactive.

As for `COc1ccc2c3c(n(C)c2c1)[C@@H](CO)N(C(=O)c1ccc(F)cc1)CC31CN(C(=O)Nc2ccc(F)cc2)C1`, the call was inactive.

Turning to `O=C(Nc1ccccc1)N1CCCCN2[C@H](CO)[C@H](c3ccc(C#Cc4cccnc4)cc3)[C@@H]2C1`, the outcome was inactive.

As for `CCc1csc(N2[C@H](C#N)[C@H](c3ccccc3-c3ccc(F)cc3)[C@H]2CO)n1`, the molecule was called inactive.

For `C[C@H](CO)N1C[C@H](C)[C@@H](CN(C)C(=O)Nc2cccc3ccccc23)Oc2ccc(NC(=O)Nc3ccc(C(F)(F)F)cc3)cc2C1=O`, the result was inactive.

As to `C[C@@H]1CN([C@H](C)CO)C(=O)c2cccc(NC(=O)c3ccc(-c4nccs4)cc3)c2O[C@H]1CN(C)Cc1ccc(C(F)(F)F)cc1`, the call was inactive.

Consider `CC(C)(C)S(=O)N1Cc2cc(C(=O)NCc3ccc(Oc4ccccc4)cc3)nc(-c3cccc(-c4cccc(F)c4)c3)c2[C@@H]1CCO` (stereo partly specified), for which the molecule was classed as inactive.

With `C[C@H](CO)N1C[C@H](C)[C@@H](CN(C)C(=O)Nc2ccc(-c3ccccc3)cc2)OCc2ccccc2-c2c(n(C)c3ccccc23)C1=O`, the result was inactive.

As to `C[C@@H]1CN([C@H](C)CO)C(=O)c2cc(NC(=O)Nc3ccc(C(F)(F)F)cc3)ccc2O[C@H]1CN(C)C(=O)Nc1cccc2ccccc12`, the molecule was classed as inactive.

Regarding `C/C=C/c1ccc([C@H]2[C@@H](C#N)N(C(=O)NC3CCCC3)[C@@H]2CO)cc1`, the result was inactive.

Consider `COc1ccc(NC(=O)N(C)C[C@@H]2Oc3cc(-c4ccc(C)cc4)ccc3S(=O)(=O)N([C@H](C)CO)C[C@@H]2C)cc1`, for which the outcome was inactive.

For `COc1ccc2c3c(n(C)c2c1)[C@@H](CO)N(C(=O)C1CCCC1)CC31CCN(C(=O)Nc2cccc(F)c2)CC1`, the call was inactive.

With `CO[C@@H]1CN(C)C(=O)c2ccc(NC(=O)c3ccc4c(c3)OCO4)cc2OC[C@@H](C)N(Cc2ccc3c(c2)OCO3)C[C@H]1C`, the call was inactive.

Turning to `COc1ccc(C#Cc2ccc3c(c2)O[C@H](CN(C)C(=O)Nc2cccc(OC)c2)[C@H](C)CN([C@@H](C)CO)S3(=O)=O)cc1`, the result was inactive.

In the case of `O=C(Nc1ccccc1F)N1CCCCN2[C@@H](CO)[C@H](c3ccc(C#Cc4cccnc4)cc3)[C@@H]2C1`, the molecule was called inactive.

With `COc1ccc(-c2ccccc2[C@H]2[C@@H](C#N)N(C(=O)C3CCCC3)[C@@H]2CO)cc1`, the outcome was inactive.

Regarding `O=C(c1ccccc1F)N1CC(=O)N2[C@H](CO)[C@H](c3ccc(-c4cccnc4)cc3)[C@H]2C1`, the molecule was called inactive.

Turning to `COc1ccc(C#Cc2ccc3c(c2)O[C@@H](CN(C)S(=O)(=O)c2ccccc2F)[C@@H](C)CN([C@@H](C)CO)S3(=O)=O)cc1`, the outcome was inactive.

Consider `COc1ccc(S(=O)(=O)Nc2ccc3c(c2)CC(=O)N([C@@H](C)CO)C[C@H](C)[C@H](CN(C)S(=O)(=O)c2ccc(OC)cc2)O3)cc1`, for which the outcome was inactive.

Regarding `COc1ccc(S(=O)(=O)Nc2ccc3c(c2)CC(=O)N([C@H](C)CO)C[C@H](C)[C@H](CN(C)S(=O)(=O)c2ccc(C)cc2)O3)cc1`, the call was inactive.

In the case of `COCC#Cc1ccc(CC[C@H]2O[C@H]3CC[C@H](CO)O[C@H]3C[C@@H]2n2cc(C3CC3)nn2)cc1`, the call was inactive.

For `COc1ccc2c3c([nH]c2c1)[C@@H](CO)N(Cc1ccccc1)CC31CCN(Cc2cncnc2)CC1`, the call was inactive.

Regarding `COc1ccccc1S(=O)(=O)N(C)C[C@H]1Oc2cc(/C=C/c3ccccc3)ccc2S(=O)(=O)N([C@H](C)CO)C[C@@H]1C`, the result was inactive.

Source of the values: PubChem BioAssay AID1159569 (Broad Institute, 2015).
